{
  "source": "PubChem BioAssay (NCATS)",
  "note": "Several values for one entry are separate records, joined by “and”; a condition that tells them apart may be missing. Identical values can stand only once. Records with an inconclusive call do not appear. Where a call stands in place of a potency, no number is given. Values without a mark were called inactive. Activity calls are given as the source filed them. The call rests on the fitted dose curve; in most records, active means well fitted cell-killing curve with a large enough effect; inconclusive means small, poorly fitted or top-dose-only effect, or effect the other way; inactive means no such curve, though single readings can be large or run the other way. Potency means the concentration at half of the fitted maximal effect.",
  "data": [
    {"test": "Viability qHTS for spleen associated tyrosine kinase inhibitor (SYKi) naive MV4-11 cells (AID 1963823); further: nearly all actives have a fitted effect of over 40% in size", "conditions": "MV4-11 AML viability, CellTiter-Glo luminescence, 72 h; series mostly up to 45 µM", "text": "Department of Medicine, Hematology/Oncology\nUniversity Hospital Frankfurt, Germany.\nTrials have shown promising clinical activity of the selective SYK inhibitor entospletinib in patients with high expressing HOXA9/MEIS1 acute leukemias. As the development of resistance mechanisms is a common problem in the use of targeted drugs, we performed a chemical library screen to identify drug sensitivities in SYK inhibitor resistant AML cells. […] Glucocorticoids are potent immunosuppressants which work in part by inhibiting the transcription of cytokine genes.\nDescribed herein is a viability screen to look for activity in the SYK inhibitor naive cell line against four NCATS compound libraries (MIPE 5.0, NPC, NPACT, and Kinase) totaling 11372 compounds. Active hits were reacquired for confirmation and further secondary assay testing.\nSEQUENCE No. (e.g., 1, 2, 3, etc.); […] (e.g., Cells, Incubation, Reagent, etc.); VALUE; DESCRIPTION.\n1; Media; 2uL; white, solid-bottom Corning assay plate.\n2; Compounds; 23nL; Echo acoustic dispenser.\n3; Cell; 5uL; 500 cells per well.\n4: Incubation; 72hr; 37 C, 5% CO2, 95% humidity.\n5; Reagent; 3uL; CellTiter-Glo reagent (Promega).\n6; Incubation; 10min; room temperature.\n7; Detection; Luminescence; ViewLux plate reader (PerkinElmer).\nNOTES (numbers refer to Sequence numbers above\n1. Quantitative high-throughput screening (qHTS) of small molecule compounds was conducted on naive SYKi MV4-11 cell line.\n2. Twenty-three nanoliter of small molecule compounds were added to each assay plates using the Echo acoustic dispenser (Beckman Coulter).\n3. Cells were seeded into the assay plates at a final density of 500 cells in 5uL of media per well using the Multi-drop Combi dispenser.\n4. Plates were covered with stainless steel gasketed lids and incubated for 72 hours at standard cell culture conditions.\n5. Viability was assessed by adding 3uL of CellTiter-Glo detection reagent (Promega).\n6. Plates were covered with gasket lids and incubated for 10 minutes at room temperature.\n7. Luminescence was measured on a ViewLux plate reader (PerkinElmer).", "values": [
      {"smiles": "C=CC(=O)Nc1cc(-n2c(=O)ccc3cnc4ccc(-c5ccc(NS(C)(=O)=O)cc5)cc4c32)ccc1C", "Potency": "1.16 µM (active)"},
      {"smiles": "CC[C@@](C)(Nc1ccnc(-c2c[nH]c3ncccc23)n1)C(=O)NCC(F)(F)F", "Potency": "14.6 µM (active)"},
      {"smiles": "C[C@@H]1CC[C@@]2(OC1)O[C@H]1C[C@H]3[C@@H]4CC[C@H]5C[C@@H](O)CC[C@]5(C)[C@H]4CC(=O)[C@]3(C)[C@H]1[C@@H]2C", "viability (% of control)": "83.6% [at 4.97 µM]"},
      {"smiles": "Cn1nc(-c2ccc(C(F)(F)F)cc2)nc2c(=O)n(C)c(=O)nc1-2", "Potency": "3.66 µM (active)"},
      {"smiles": "COc1ccc(/C(C)=C/C(=O)O)c(OC)c1", "Potency": "inactive"},
      {"smiles": "CCC1(O)CC2c3cc(OC)c(OC)cc3CCN2CC1CC(C)C", "note": "(stereo not given)", "Potency": "inactive"},
      {"smiles": "COc1ccc2cc3[n+](cc2c1OC)CCc1cc2c(cc1-3)OCO2", "Potency": "4.22 µM (active) and 1.48 µM (active)"},
      {"smiles": "COC(=O)C1=COC(O[C@@H]2O[C@H](CO)[C@@H](O)[C@H](O)[C@H]2O)C2C(C)C(=O)CC12", "note": "(stereo not given in full)", "Potency": "inactive"},
      {"smiles": "O=C1NC(=O)/C(=C/c2cccc(C(F)(F)F)c2)S1", "Potency": "inactive"},
      {"smiles": "CN(C)CCCCCCNC(=O)c1cccc(-c2cc(O)c3ncccc3c2)c1", "Potency": "2.59 µM (active)"},
      {"smiles": "COc1ccc2cc1Oc1cc3c(cc1OC)CC[N+](C)(C)[C@H]3Cc1ccc(cc1)Oc1c(OC)c(OC)cc3c1[C@@H](C2)[N+](C)(C)CC3", "Potency": "inactive"},
      {"smiles": "COc1cc(O)cc(C)c1C(=O)OC1C(CO)OC(OC2C(O)C(O)C(O)C(O)C2O)C(O)C1O", "note": "(stereo not given)", "Potency": "inactive"},
      {"smiles": "CN(C)Cc1cccc(N=C(c2ccccc2)c2c(O)[nH]c3cc(C(=O)N(C)C)ccc23)c1", "Potency": "2.95 µM (active)"},
      {"smiles": "O=C1COc2nccc(-c3ccccc3F)c2CN1Cc1cc(C(F)(F)F)cc(C(F)(F)F)c1", "Potency": "11.6 µM (active)"},
      {"smiles": "COc1ccccc1CC(C(=O)O)N(C)C(=O)c1ccccc1", "note": "(stereo not given)", "Potency": "inactive"},
      {"smiles": "CCN1CCN(C(=O)N[C@@H](C(=O)N[C@@H]2C(=O)N3[C@@H]2SC(C)(C)[C@@H]3C(=O)O)c2ccccc2)C(=O)C1=O", "Potency": "inactive"},
      {"smiles": "Oc1ccc(C2=Cc3ccc(O)cc3OC2)cc1", "Potency": "0.417 µM (active)"},
      {"smiles": "OCCCc1ccccc1", "Potency": "inactive"},
      {"smiles": "O=C1NC(c2cccc([N+](=O)[O-])c2)=CCN1c1ccccc1O", "Potency": "inactive"},
      {"smiles": "CC1C(OC(=O)c2ccccc2)C(O)C2C(C(=O)O)=COC(OC3OC(CO)C(O)C(O)C3O)C12", "note": "(stereo not given)", "Potency": "inactive"},
      {"smiles": "CNc1ncc2cc(-c3cc(NC(=O)NCCC(C)(C)C)c(F)cc3C)c(C)nc2n1", "Potency": "0.103 µM (active)"},
      {"smiles": "CC1CCC2C(C)(C)C(O)C(O)CC2(C)C12Cc1c(O)cc(CO)c(C=O)c1O2", "note": "(stereo not given)", "Potency": "inactive"},
      {"smiles": "Cc1ccc(NC(=O)N2CCN(c3nc(N)nc4sc(-c5cccnc5)nc34)CC2)cc1", "Potency": "0.013 µM (active)"},
      {"smiles": "CC1OC2OC(=O)C3(C)CC4=C(CO)C5=C(CC(=O)C4(C)C(C1=O)C23)C(C)(C)OC(=O)C5", "note": "(stereo not given)", "Potency": "inactive"},
      {"smiles": "CN(C1CCc2c(c3ccccc3n2CC(=O)O)C1)S(=O)(=O)c1ccc(F)cc1", "note": "(stereo not given)", "Potency": "inactive"},
      {"smiles": "CC1(C)CC[C@]2(C(=O)O[C@@H]3O[C@H](CO)[C@@H](O)[C@H](O)[C@H]3O)CC[C@]3(C)C(=CCC4[C@@]5(C)C[C@H](O)[C@H](O[C@@H]6O[C@H](C(=O)O)[C@@H](O)[C@H](O)[C@H]6O)[C@@](C)(CO)C5CC[C@]43C)C2C1", "note": "(stereo not given in full)", "viability (% of control)": "24.2% [at 9.25 µM]"},
      {"smiles": "CC1=CC(=O)C(=C(C)C)CC2C1CCC2(C)O", "note": "(stereo not given)", "Potency": "inactive"},
      {"smiles": "CC(C)(C)C(=O)Oc1ccc2c(c1)nc(NC(=O)c1cccc([N+](=O)[O-])c1)n2CCCO", "Potency": "4.68 µM (active)"},
      {"smiles": "CC(C)C(=O)c1c(C(C)C)nn2ccccc12", "Potency": "inactive"},
      {"smiles": "CC(=O)Oc1cc(C(C)C)c(OCCN(C)C)cc1C", "Potency": "0.0011 µM (active)"},
      {"smiles": "CC[C@H](CO)Nc1nc(Nc2cccc(-c3ccccn3)c2)c2ncn(C(C)C)c2n1", "Potency": "2.59 µM (active)"},
      {"smiles": "Cc1ccccc1Sc1ccc(/C=C2\\SC(=S)NC2=O)cc1[N+](=O)[O-]", "Potency": "inactive"},
      {"smiles": "Cc1cc(-c2nc(C(=O)Nc3cn(C4CCOCC4)nc3C(N)=O)co2)ccn1", "Potency": "0.0461 µM (active)"},
      {"smiles": "C=C1CCC2C(C)(C(=O)OC)CCCC2(C)C1CCC(C)CC(=O)O", "note": "(stereo not given)", "Potency": "inactive"},
      {"smiles": "Nc1nonc1-c1nc2cnccc2n1C1CC1", "Potency": "2.06 µM (active)"},
      {"smiles": "Cc1onc(-c2c(F)cccc2Cl)c1C(=O)N[C@@H]1C(=O)N2[C@@H]1SC(C)(C)[C@@H]2C(=O)O", "Potency": "inactive"},
      {"smiles": "CCOc1ccc(-c2cc(NC(=O)c3c(F)cccc3F)c(C(=O)O)s2)cc1", "Potency": "inactive"},
      {"smiles": "O=C(O)Cc1cn(C2OCC(O)C(O)C2O[C@@H]2O[C@H](CO)[C@@H](O)[C@H](O)[C@H]2O)c2ccccc12", "note": "(stereo not given in full)", "Potency": "inactive"},
      {"smiles": "O=C(NCN1CCOCC1)c1cnccn1", "Potency": "inactive"},
      {"smiles": "NC(=O)[C@H]1CCCCc2c1[nH]c1ccc(Cl)cc21", "Potency": "inactive"}
    ]}
  ]
}
